# Hits are enriched below; roughly 1.2% of the tested compounds scored in any of these assays.
# RGS8-Gao reg: human RGS8-Galphao interaction regulation; 220,000 compounds, 0.34% hits; response (percent of control binding), % at 10 µM; multiplexed bead flow cytometry, RGS8-Galphao binding; actives lie on both sides; P09471; in the data active = response below about 60% or above about 140%; inactive = in between;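 note: Galphao activated as the GDP aluminium fluoride complex binding bead-coupled RGS8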
# Target sequence (P09471 whole entry, looked up): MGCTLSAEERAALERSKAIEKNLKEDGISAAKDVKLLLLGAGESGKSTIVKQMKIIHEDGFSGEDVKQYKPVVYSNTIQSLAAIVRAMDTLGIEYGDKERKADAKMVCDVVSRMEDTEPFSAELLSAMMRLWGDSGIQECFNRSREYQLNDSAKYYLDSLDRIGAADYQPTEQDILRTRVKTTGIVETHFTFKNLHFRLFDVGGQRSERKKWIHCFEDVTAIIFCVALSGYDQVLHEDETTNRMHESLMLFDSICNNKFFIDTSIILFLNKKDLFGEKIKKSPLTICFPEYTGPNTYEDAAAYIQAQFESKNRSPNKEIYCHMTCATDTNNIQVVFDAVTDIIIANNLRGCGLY
# GSH bead fluor: compound fluoresces at 488/530 nm on GSH beads. fluorescence (KMESF) at 10 µM. AID 1776. GSH beads flow cytometry, compound fluorescence 488/530 nm; active compounds read high. 190,000 compounds, 0.25% hits; in the data active = fluorescence above about 89;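 note: glutathione beads carrying GST-tagged Bcl family fusion proteins plus one bare bead set; values are compound well signal with DMSO vehicle wells as background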
# RGS7-Gao: regulators of human RGS7-Galphao interaction | Multiplexed bead flow cytometry, RGS7-Galphao binding; actives lie on both sides | 220,000 compounds, 0.35% hits | AID 1439 | P09471 | binding response (% of control), % at 10 µM; in the data active = binding response below about 49% or above about 150%; inconclusive = no clear call, values can overlap the other calls; inactive = in between;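 note: fluorescent Galphao held in activated GDP-AlF4 state binding bead-coupled RGS7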
# RGS4-Gao reg: modulates binding of RGS4 to human Galphao; Multiplexed bead flow cytometry; actives lie on both sides; binding response (% of control), % at 10 µM; 220,000 compounds, 0.33% hits; AID 1415; in the data active = binding response below about 49% or above about 150%; inactive = in between;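 note: fluorescent Galphao activated with aluminum fluoride binding bead-coupled RGS4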
# RGS16-Gao HTS: RGS16-Galphao interaction regulator (human); O15492+P09471; bead-based flow cytometry RGS16-Galphao binding, fluorescence; actives lie on both sides; binding response (% of control), % at 10 µM; 220,000 compounds, 0.38% hits; call rule not given here;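 note: Galphao activated by GDP with aluminum fluoride before binding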
# Target sequence (O15492 whole entry, looked up): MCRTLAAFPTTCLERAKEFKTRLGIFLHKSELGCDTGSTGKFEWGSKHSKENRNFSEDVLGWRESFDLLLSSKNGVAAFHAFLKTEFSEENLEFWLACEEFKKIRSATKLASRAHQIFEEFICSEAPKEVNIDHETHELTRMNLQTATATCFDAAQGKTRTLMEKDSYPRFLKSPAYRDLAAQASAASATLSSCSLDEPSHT
# Target sequence (P09471 whole entry, looked up): as the sequence (P09471 whole entry, looked up) above
# Avidin fluor: compound fluoresces at 488/530 nm on avidin beads | compound fluorescence 488/530 nm, flow cytometry; active compounds read high | 220,000 compounds, 0.38% hits | fluorescence (KMESF) at 10 µM; in the data active = fluorescence above about 47
# * hit, by the source's call; ? = inconclusive; · = no result shown; [ ] = remark or other dose.
SMILES,RGS8-Gao reg,GSH bead fluor,RGS7-Gao,RGS4-Gao reg,RGS16-Gao HTS,Avidin fluor
O=C(Cc1ccccc1[N+](=O)[O-])NCc1ccc(Cl)cc1Cl,97.8,10,103.1,101.9,91.3,6
O=C1N(CN2CCC3(CC2)OCCO3)c2ccccc2C12OCCCO2,98.8,9,100.2,95.4,103.7,21
O=C(Nc1ccc(S(=O)(=O)N2CCCC2)cc1)N1c2ccccc2Sc2ccccc21,98.3,24,127.0,99.5,103.0,77*
CCCOC(=O)c1ccc(NC(=O)COC)cc1,102.8,12,104.5,102.6,105.9,10
Cc1ccc(-c2nn(-c3ccccc3)cc2/C=C/C(=O)OCC(=O)NC2CC2)o1,95.3,10,?,96.1,92.5,8
COc1ccc(NC(=O)c2ccc3ccccc3n2)cc1S(=O)(=O)Nc1ccccc1Cl,100.6,9,101.5,102.9,104.1,15
O=S(=O)(c1ccc(Br)s1)N1CCc2ccccc2C1,106.1,26,127.6,141.5,117.2,48*
Cc1cccc(OCc2nnc(SCc3cc(=O)[nH]c4ccccc34)n2-c2ccccc2)c1,96.9,11,103.0,100.9,69.0,6
CCOc1ccc(C(CCc2ccccc2)NC(=O)c2ccccc2OC)cc1OCC (stereo not given),102.5,21,111.0,106.1,108.0,51*
O=C(NC1CCCC1)C1C2C=CC(C2)C1C(=O)N1CCOCC1 (stereo not given),99.7,272*,97.5,103.5,98.0,6
COc1ccc(-c2cc(-c3ccccc3)nc(SCC(=O)Nc3nccs3)c2C#N)cc1,105.0,14,112.8,110.2,121.5,56*
CCOC(=O)C(=NC1CCCCC1)NNc1cccc(C(F)(F)F)c1,101.7,12,100.4,96.9,100.3,13
O=C(Cc1ccc(Br)cc1)N1CCN(c2ccccc2)CC1,103.0,13,101.7,101.6,108.0,34
CCc1ccc(NC(=S)N(CCN(C)C)C(C)c2ccncc2)cc1 (stereo not given),101.5,13,98.2,101.4,100.6,8
CCc1ccc(-c2nc(NC(=S)NC(=O)c3cccs3)sc2C)cc1,98.1,24,114.2,98.8,97.5,57*
O=C(Nc1ccc2oc(=O)ccc2c1)c1ccc(-c2cccc([N+](=O)[O-])c2)o1,101.7,·,?,98.2,97.2,65*
COc1ccc2nc(Nc3nc(CSc4nnnn4-c4ccccc4)cc(=O)[nH]3)nc(C)c2c1,97.8,33,134.7,108.6,103.9,95*
Cc1nc2ccccc2n1CCCOc1ccccc1,102.6,29,102.0,101.6,107.6,5
CCc1nc2c(sc3nc4c(cc32)COC(C)(C)C4)c(=O)n1Cc1ccco1,92.8,18,114.1,104.1,97.2,65*
COc1ccc(NC(=O)c2ccc(COc3ccccc3Br)o2)cc1OC,99.2,14,94.2,96.4,100.2,33
O=C(Nc1ccccc1N1CCCC1)c1cccc(Cl)c1Cl,104.8,17,99.2,99.9,109.7,12
CC(=O)C1=C(O)C(=O)N(Cc2ccco2)C1c1cccc(F)c1 (stereo not given),103.9,9,104.0,101.8,100.6,23
COc1ccc(-c2nnn(CC(=O)N3CCOCC3)n2)cc1,97.5,34,118.2,99.5,94.6,79*
Cc1cccc(-c2nc3ccccc3c(=O)n2NC(=O)c2ccc([N+](=O)[O-])c(C)c2)c1,98.6,19,147.2,106.7,101.6,73*
CCc1nnc(NC(=O)c2ccncc2)s1,93.4,8,93.4,86.4,90.9,10
SMILES,RGS8-Gao reg,GSH bead fluor,RGS7-Gao,RGS4-Gao reg,RGS16-Gao HTS,Avidin fluor
CCn1c(=O)c(C(=O)Nc2nc3ccccc3[nH]2)c(O)c2ccccc21,103.5,114*,105.6,105.0,108.4,4
C/C(Cc1ccccc1)=N\NC(=O)CNC(=O)c1ccccc1O,102.1,·,?,103.5,102.8,7
COC(=O)c1cccc(NC(=O)c2nn(C)c(=O)c3ccccc23)c1,104.4,185*,102.0,107.1,114.4,9
COc1ccccc1NC(=S)NNC(=O)c1nn(C)c(C)c1Cl,96.4,44,98.2,96.6,101.9,10
O=C(c1cc(-c2ccc3c(c2)OCO3)on1)N1CCOCC1,99.1,32,102.9,98.2,100.1,19
Cn1nc(-c2ccccc2)c(C(O)c2ccc(Cl)cc2)c1Cl (stereo not given),99.1,13,108.2,100.4,103.0,56*
CC(=O)Nc1cc2c(=O)n(Cc3ccccc3)c(C)nc2cc1N1CCOCC1,102.1,37,112.7,107.3,105.5,52*
Cc1ccc(-c2nc3sc4c(c3c(=O)n2N)CC(C)(C)OC4)cc1,99.5,25,103.3,99.8,105.9,55*
O=C(Cc1ccc(F)cc1)Nc1nnc(SCC(=O)N2CCCCC2)s1,97.8,11,94.9,101.4,100.2,6
O=C(NC(c1ccccc1)c1ccccc1)c1ccc(S(=O)(=O)C(F)F)cc1,100.3,16,110.1,102.2,102.2,58*
CC1CN(C(=O)/C=C/c2ccc([N+](=O)[O-])s2)CC(C)O1 (stereo not given),105.7,20,102.6,105.7,111.5,23
COc1ccc(NC(=S)N(CCN(C)C)C(C)c2ccco2)cc1Cl (stereo not given),104.0,152*,112.8,111.0,121.3,28
Cc1ccc(S(=O)(=O)N(C)Cc2nc(-c3ccncc3)no2)cc1,100.9,17,104.6,102.1,102.2,50*
CCN(CC(=O)NCc1cccs1)c1ccc(S(=O)(=O)N2CCOCC2)cn1,97.2,40,98.2,99.6,102.0,5
COc1cccc(NC(=O)Nc2nnc(-c3ccccc3SCc3ccccc3)s2)c1,105.3,9,101.4,104.7,105.6,7
CC1=NN(c2ccc(N)cc2)C(=O)C1,74.3,223*,12.4*,34.7*,-44.1,0
CCSc1nc(N)c2c3c(sc2n1)CCC3,91.5,24,84.8,74.9,-2.7,0
Cc1ccc(NC(=O)CS(=O)CC(=O)NC(C)CCc2ccco2)cc1Cl (stereo not given),96.6,26,115.6,97.3,97.8,72*
O=C(CCc1nc2ccccc2n1-c1ccccc1)NCCO,98.0,7,97.6,97.9,101.6,16
Cc1cc(NC(=O)COC(=O)CNS(=O)(=O)c2ccc(C)c(C)c2)no1,100.0,12,98.2,98.0,97.5,9
CC(Oc1ccccc1)C(=O)OCC(=O)NC(=O)NCc1ccco1 (stereo not given),105.5,267*,102.1,106.4,121.7,6
CCOC(=O)c1[nH]c(C)c(C(=O)Nc2ccc(F)cc2)c1C,101.2,25,95.6,98.0,104.7,7

# Screening results: PubChem BioAssay, NMMLSC
